# Bioassay records as filed in PubChem.
# A selection: hits, their analogues and other compounds. The true share with any hit is near 5.4%.
# Granule exo inh = LAMP-1 surface exposure blockers, TALL-104 cells – cell-based, flow cytometry, MLPCN library, primary screen | TALL-104 LAMP-1 surface exposure; cells stimulated with thapsigargin and PMA | AID 651702, 2012 | inhibition, % at 10 µM | 360,000 tested, 0.66% active;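 active means inhibition above about 55%, limit read from the data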
# JMJD2C inh = inhibitors of GASC-1 histone demethylase, primary screen, biochemical, fluorescence, DELFIA europium | Lysine-specific demethylase 4C (Homo sapiens), Q9H3R0 | GST-JMJD2C(1-420) H3K9me3 demethylation | inhibition, % at 2.35 µM | 330,000 tested, 0.069% active;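 active means more than half of a compound's replicate wells show inhibition beyond 50%, single wells judged on their own value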;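 further: signal counts dimethyl H3K9 product captured on neutravidin plate; 0% = median of DMSO wells and 100% = 0.3 times that DMSO median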
# PfM18AAP inh-1 = PfM18AAP inhibitors, malaria aminopeptidase, primary screen, biochemical, QFRET, recombinant enzyme; M18 aspartyl aminopeptidase (Plasmodium falciparum 3D7); H-Glu-NHMec fluorogenic cleavage; inhibition, % at 7.35 µM; 290,000 tested, 1.2% active; AID 1822, 2009;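 active means inhibition above the campaign mean inhibition over all tested compounds plus 3 SD, cut at about 28% in these data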;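 further: 0% = plate median of test compound wells and 100% = 2 mM ZnCl2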
# ALR inh = inhibitors of human ALR sulfhydryl oxidase, primary screen, biochemical, H2O2 detection, HRP-luminol luminescence, single point. FAD-linked sulfhydryl oxidase ALR (Homo sapiens), P55789. purified ALR, DTT oxidation. inhibition, % (test concentration not listed). 290,000 tested, 3.8% active;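 active means mean replicate inhibition above about 79%, with every replicate also reaching it, limit read from the data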
# Target sequence (P55789 whole entry, looked up): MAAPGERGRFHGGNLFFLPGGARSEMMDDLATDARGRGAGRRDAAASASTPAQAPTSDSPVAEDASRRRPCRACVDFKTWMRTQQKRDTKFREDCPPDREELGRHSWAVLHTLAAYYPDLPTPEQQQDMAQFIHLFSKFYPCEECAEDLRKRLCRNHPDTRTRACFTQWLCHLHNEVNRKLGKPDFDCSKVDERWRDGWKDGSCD
# MIN6 prolif = inducers of MIN6 beta-cell proliferation, primary screen, ATP luminescence, uHTS | 330,000 tested, 0.29% active | proliferation, % at 10 µM | MIN6 cells proliferation, ATPlite luminescence, 48 h; cells starved in 0.2% serum; 100% = growth in 10% serum;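 active means compounds whose signal lies at least 3.5 SD above the mean of all wells on their plate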;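 further: 0% = DMSO-treated cells in low-serum medium and 100% = 10% serum control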
# SMARCA2 activ = SMARCA2 (BRM) function activators, primary screen, cell-based, luminescence, high throughput | activation, % at 9.1 µM | 370,000 tested, 1% active | MG213 cells, MMTV-luciferase reporter, dexamethasone, overnight; in the data active means activation above about 7.8%;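 further: 0% = vehicle wells and 100% = reference activator wells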
# PfM18AAP inh-2 = PfM18AAP inhibitors, malaria aminopeptidase, confirmation, biochemical, QFRET, recombinant enzyme, triplicate; 2,400 tested, 28% active; H-Glu-NHMec fluorogenic cleavage; AID 2170, 2009; shares compounds with PfM18AAP inh-1; inhibition, % at 7.35 µM;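 active means mean inhibition over replicate wells above the hit cutoff set for the earlier primary screen, cut at about 29% in these data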;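 further: 0% = median of test compound wells and 100% = 2 mM ZnCl2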
# CTSL1 confirm = cathepsin L1 inhibitors, retest, confirmation, counter-screen for PFM18AAP inhibitor project, biochemical, QFRET, triplicate | shares compounds with PfM18AAP inh-1 | purified cathepsin L1, Z-Leu-Arg-MCA fluorescence | inhibition, % at 5.96 µM | 2,400 tested, under 10 active | AID 2178, 2009;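 active means average inhibition across replicates above the hit cutoff set in the earlier primary screen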;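 further: 0% = median of test compound wells and 100% = Z-Phe-Ala-diazomethylketone 1 µM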
# Active calls of the source: *; . = no result given.
SMILES,Granule exo inh,JMJD2C inh,PfM18AAP inh-1,ALR inh,MIN6 prolif,SMARCA2 activ,PfM18AAP inh-2,CTSL1 confirm
O=C(CSc1ccc(-c2ccco2)nn1)NCc1ccc(F)cc1,-1.3,-14.9,-5.2,4.9,0.0,-3.0,.,.
CCOc1cc(C(=O)NC(=S)Nc2nc(C)cc(C)n2)cc(OCC)c1OCC,3.2,-11.0,3.3,-0.2,0.2,5.4,.,.
S=C(Nc1cccc(Cl)c1)OC1CCC12CCC(c1ccccc1)CC2 (configuration not stated),.,.,.,.,.,-2.4,.,.
CC(C(=O)NC1=NCCS1)(C(F)(F)F)C(F)(F)F,0.9,3.5,-11.3,-2.4,0.1,0.8,.,.
CC(=O)N1CCN(c2ccc(N3CCN(C(C)=O)[C@H](C)C3)c(C)c2)[C@@H](C)C1,.,.,.,.,.,3.9,.,.
O=C(CN1CCN(c2nc(-c3ccccc3)cs2)CC1)Nc1ccc(Cl)c(Cl)c1,.,.,.,.,.,-3.5,.,.
Cc1nnc(N/N=C/c2ccccc2C(F)(F)F)n1N,11.9,5.9,38.9*,0.7,-1.5,2.3,-33.7,2.0
COc1cc(C2NC(=O)NC(C)=C2C(=O)OC(C)C)ccc1OC(=O)c1ccco1 (configuration not stated),8.5,-1.4,-0.4,-4.1,-3.0,-2.1,.,.
CC(C)c1ccc(S(=O)(=O)Nc2ccc(O)c(Sc3ncn[nH]3)c2)cc1,3.3,-2.9,57.8*,98.7*,-3.1,-1.9,30.8*,-0.6
O=C(Nc1nc(-c2ccccn2)cs1)Nc1ccc(F)cc1F,13.9,9.5,48.0*,-5.7,-3.7,5.8,0.3,2.0
Cc1ccc2[nH]c3c(c2c1)CCc1cn[nH]c1-3,16.2,3.7,33.1*,98.7*,-1.9,-3.8,-20.6,4.7
c1ccc(OCc2nnc(SCc3nc4ccccc4[nH]3)n2-c2ccccc2)cc1,.,.,.,.,.,-4.8,.,.
NS(=O)(=O)c1ccc(CCNC(=O)c2ccc[nH]c2=S)cc1,-4.2,25.0,42.9*,.,1.5,0.3,7.1,-9.0
Cc1ccc2oc(=O)c(/C=C(\O)c3cccs3)nc2c1,-5.6,14.0,37.4*,3.0,-1.1,5.2,29.1*,0.7
CCN(CC)C(=O)c1csc(Nc2cccc3ccccc23)n1,4.2,-13.5,31.8*,-77.9,-2.6,-1.4,-17.9,3.8
O=C(O)c1ccccc1C(=O)Nc1n[nH]c(=S)s1,-0.9,5.5,62.6*,54.2,0.9,-1.6,8.7,-2.7
CCCn1nnnc1SCC(=O)NCc1ccc(OC)cc1,2.7,31.2,-8.2,-5.9,-0.8,-1.7,.,.
Cc1cccc(C(=O)O/N=C(\N)c2ccc(Br)cc2)c1,0.0,5.9,-23.4,1.2,-5.6,2.0,.,.
Cc1cc(C)nc(SCCC(=O)N(C)C)n1,-1.8,-0.1,39.4*,.,-1.9,-1.6,-3.8,-0.7
COc1ccc2nc(NNC(=O)c3cc(=O)c4ccccc4o3)sc2c1,0.1,11.5,9.5,.,-5.4,-0.7,.,.
Cc1cc(C)nc(SCCc2ccncc2)n1,-5.7,-5.0,49.5*,.,-3.1,0.2,-8.3,-3.4
Cc1[nH]c2ccccc2c1/C=N/Nc1ccccn1,.,-1.9,2.0,.,.,0.9,.,.
